A word on the inhibition: it is the drop in the measured response relative to a control, in per cent.

For this experiment, the target named is Solute carrier family 2, facilitated glucose transporter member 1 (Homo sapiens) (UniProt P11166). In words: ST_JUDE_LEISH: Cytotoxicity at 2uM final concentration against transgenic Leishmania Mexicana promastigotes LmGLUT1 that are glucose transport deficient and complemented with the human glucose transporter GLUT1. Activity is measured by DNA content using SYBR green in vitro. The class given is functional.
Sequence of Solute carrier family 2, facilitated glucose transporter member 1 (Homo sapiens) (P11166 whole entry): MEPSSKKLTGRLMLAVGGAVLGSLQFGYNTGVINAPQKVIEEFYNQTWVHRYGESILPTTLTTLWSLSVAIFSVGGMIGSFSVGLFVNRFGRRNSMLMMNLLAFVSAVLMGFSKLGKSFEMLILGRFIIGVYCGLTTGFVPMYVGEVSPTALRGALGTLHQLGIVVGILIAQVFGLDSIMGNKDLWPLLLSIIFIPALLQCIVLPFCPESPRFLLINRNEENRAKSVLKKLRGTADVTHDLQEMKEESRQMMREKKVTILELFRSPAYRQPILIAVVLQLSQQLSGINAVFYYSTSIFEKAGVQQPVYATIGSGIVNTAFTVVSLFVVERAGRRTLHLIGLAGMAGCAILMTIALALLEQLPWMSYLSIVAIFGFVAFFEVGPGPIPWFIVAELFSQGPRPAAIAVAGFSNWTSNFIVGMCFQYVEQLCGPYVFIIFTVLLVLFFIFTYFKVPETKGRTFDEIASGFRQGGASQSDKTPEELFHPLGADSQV
Regarding `Cc1cccc2nc(-c3cccc(-c4cccc(CNC(C)C)c4)c3)[nH]c12`, the inhibition is -0.63%.

In the case of `CCOc1ccc(C(=O)Nc2nonc2-c2ccc(OC)c(OC)c2)cc1`, the inhibition is -0.49%. As for `OCC1CCN(Cc2cccc(-c3ccc(-c4nc5cc(C(F)(F)F)ccc5[nH]4)cc3)c2)CC1`, the figure is 1.05%. As to `CCc1c[nH]c2c(N3CCCCS3(=O)=O)cc(C(=O)N[C@@H](Cc3ccccc3)[C@H](O)CNCc3cccc(OC)c3)cc12`, the inhibition is 0.82%.

On to `CCCCCCc1cc(OC)c(OC)cc1C(C)Nc1ccnc2cc(Cl)ccc12` (stereo not given), for which the inhibition came out at 8.21%.

For the compound `Cc1cc(N[C@@H](Cc2ccccc2)C(=O)NC2CCCC2)nc(NCC2CCCCC2)n1`, the inhibition is 3.03%. As for `O=C(Nc1cccc(CN2CCCN(Cc3ccc(O)cc3)CC2)c1)c1ccc(Cl)c(Cl)c1`, the figure is 10.6%; as for `O=S(=O)(NCCN1CCCC1)c1ccc(-c2cccc(CNCc3ccsc3)c2)s1`, 5.4%; as for `Cc1[nH]c(C)c(-c2ccc(-c3ccc(F)cc3)nc2)c(=O)c1Br`, 0.98%. As for `O=C(NCCc1ccc(O)cc1)n1c2ccccc2c2ccccc21`, the figure is 2.7%. `COc1ccccc1N1CCN(CCCCNC(=O)c2ccc(NC(=O)c3cc(Cl)cc(Cl)c3)cc2)CC1`: the inhibition was found to be 2.07%.

For the compound `CCOC(=O)CCCCCNC[C@H](O)c1ccccc1`, the inhibition is -1.32%. As for `CCOC(=O)c1ccc(NC(=O)Nc2ccc(-c3cccc(-c4nc5cccc(C)c5[nH]4)c3)cc2)cc1`, the figure is -0.01%; as for `Cc1cc(NC(=O)c2cc(S(=O)(=O)N3CCCCC3)ccc2C)no1`, 4.25%. The same measure for `COc1ccc(NC(=O)[C@H](Cc2ccccc2)Nc2cc(C)nc(Nc3ccccc3)n2)cc1`: 12.3%; for `O=C(CCCCCNC(=O)c1ccc(O)c(-c2cccc(C(F)(F)F)c2)c1)NCCN1CCCCC1`: 5.39%.

Consider `O=C(NC1CCN(CCC[C@]2(c3ccc(Cl)c(Cl)c3)CCCN(C(=O)c3ccccc3)C2)CC1)c1ccc(Cl)cc1`, for which the inhibition is -0.59%. As for `O=C(C=Cc1ccc(Cl)c(Cl)c1)NCCCCCN1CCC(CCCNC(=O)c2sc3ccccc3c2Cl)CC1`, the figure is 2.7%; as for `CCc1c(CCNCCCCCCNCc2ccc3c(c2CC)OCO3)ccc(OC)c1OC`, 10.6%. Regarding `COc1ccc(CNC2Cc3ccccc3C2)cc1-c1ccc(S(=O)(=O)NCc2ccccc2)s1`, the inhibition amounted to 6.85%. As for `Cc1ccc(N2C(N)=NC(N)=NC2(C)C)cc1`, the figure is 2.52%; as for `CC(C)(C)Oc1ccc(C[C@@H]2NC3(C(=O)N(Cc4ccc(Cl)c(Cl)c4)c4ccccc43)C3C(=O)N(c4ccc(Br)cc4)C(=O)C32)cc1` (stereo not given in full), 4.6%. In the case of `COc1ccc(C(=O)N2CCN(c3ccc([N+](=O)[O-])c(NC4CC4)c3)CC2)cc1Br`, the inhibition came to 14.4%. With `Cc1cc(-c2cccc3c(C(=O)N4CCc5cc6nccc(N7CCN8CCC[C@H]8C7)c6cc54)cccc23)cc(C)n1`, the inhibition worked out at 1.99%. As for `Clc1ccc(Nc2nc(NCc3ccccc3)nc(N/N=C/c3ccccn3)n2)cc1`, the figure is 83.7%. As for `O=C(c1ccc(OCCn2ccnc2)cc1)N1CCC(c2ccc(Br)cc2)C1` (stereo not given), the figure is 0.09%.

Take `CC(C)(C)CCN1CCC(CNC(=O)c2cc(-c3cccc(C(F)(F)F)c3)cs2)C1` (stereo not given): the inhibition worked out at 3.1%. As for `CC(=Nc1ccc(Cl)c(Cl)c1)N(C)C`, the figure is 0.17%. As for `FC(F)(F)c1ccc2[nH]c(-c3cccc(-c4ccc(CNCc5cnn(-c6ccccc6)n5)cc4)c3)nc2c1`, the inhibition was -0.1%. As for `O=C(NCC1CCC(CNCCCc2ccccc2)CC1)c1cc(Cl)cc(Cl)c1` (stereo not given), the figure is 1.46%; as for `COc1ccc2nccc([C@@H](O)CN3CCC(NCc4cc5ccccn5n4)CC3)c2c1`, 4.35%; as for `CCn1c(SCC(=O)Nc2cc(C(F)(F)F)ccc2Cl)nc2ccccc2c1=O`, 1.69%. As to `CCNc1cc(C(=O)N[C@@H](Cc2ccccc2)[C@H](O)CN[C@@H](C)c2cccc(OC)c2)cc(N2CCCC2=O)c1`, the inhibition came out at 3.36%.

On to `Cc1cnc(C(=O)Nc2ccc(-c3cccc(-c4nc5ccccc5[nH]4)c3)cc2)cn1`, for which the inhibition turned out to be 2.19%.

As to `CCC(=O)Nc1ccc(C(O)CN2CCC3(C=Cc4ccccc4O3)CC2)cc1` (stereo not given), the inhibition worked out at 3.61%. As for `Cc1nc(N)nc(N)c1OCc1cccc2ccccc12`, the figure is 0.2%; as for `CCc1ccc(CNCC(CCNc2cc(=O)c3ccccc3[nH]2)NCc2cc(Br)cc(Br)c2)o1` (stereo not given), -1.12%; as for `OCCN1CCN(Cc2cccc(-c3ccc(-c4nc5cc(C(F)(F)F)ccc5[nH]4)cc3)c2)CC1`, 5.08%.

Consider `COc1ccc(-c2ccccc2CNC2Cc3ccccc3C2)cc1S(=O)(=O)NCCN1CCCC1`, for which the inhibition was 2.56%.

As to `Cc1cc(C)c(NC(=O)NC2CCN(CCCCCNC(=O)/C=C/c3ccc(Cl)c(Cl)c3)C2)c(C)c1` (stereo not given), the inhibition amounted to 2.03%.

The values are drawn from ChEMBL document CHEMBL3433997, “St. Jude Leishmania screening dataset” (2016).
